# Tests used:
# Assay in all cases: SPOT peptide array binding signal intensity (averaged, normalized) (arbitrary units (background-subtracted, floor 0; scale differs between SH3 domains)); higher = stronger binding of the SH3 domain to the peptide
# AgAbp1 = molecular target: AgAbp1
# In short: (§1)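 Cellulose membranes carried synthetic 15-mer peptides with cysteines swapped for serines. These were incubated overnight at 4°C with 10 μg/ml of GST-fused SH3 domains from four yeast species in TBS-based blocking buffer. Binding signal, detected with anti-GST antibody and quantified in Genespotter, is the normalized, background-subtracted spot intensity averaged over replicates, in arbitrary units specific to each domain.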
# AgBbc1 = molecular target: AgBbc1
# In short: as §1
# AgBem1-D1 = molecular target: AgBem1-D1
# In short: as §1
# AgBzz1-D1 = molecular target: AgBzz1-D1
# In short: as §1
# AgBzz1-D2 = molecular target: AgBzz1-D2
# In short: as §1
# AgCyk3 = molecular target: AgCyk3
# In short: as §1
# AgFus1 = molecular target: AgFus1
# In short: as §1
# AgHof1 = molecular target: AgHof1
# In short: as §1
# AgHse1 = molecular target: AgHse1
# In short: as §1
# AgLsb1 = molecular target: AgLsb1
# In short: as §1
# AgLsb4 = molecular target: AgLsb4
# In short: as §1
# AgMyo5 = molecular target: AgMyo5
# In short: as §1
# AgNbp2 = molecular target: AgNbp2
# In short: as §1
# AgRvs167 = molecular target: AgRvs167
# In short: as §1
# AgSho1 = molecular target: AgSho1
# In short: as §1
# AgSla1-D1-D2 = molecular target: AgSla1-D1-D2
# In short: as §1
# AgSla1-D3 = molecular target: AgSla1-D3
# In short: as §1
# CaAbp1-D1 = molecular target: CaAbp1-D1
# In short: as §1
# CaAbp1-D2 = molecular target: CaAbp1-D2
# In short: as §1
# CaBbc1 = molecular target: CaBbc1
# In short: as §1
# CaBem1-D1 = molecular target: CaBem1-D1
# In short: as §1
# CaBzz1-D1 = molecular target: CaBzz1-D1
# In short: as §1
# CaBzz1-D2 = molecular target: CaBzz1-D2
# In short: as §1
# CaCyk3 = molecular target: CaCyk3
# In short: as §1
# CaFus1 = molecular target: CaFus1
# In short: as §1
# CaHof1 = molecular target: CaHof1
# In short: as §1
# CaHse1 = molecular target: CaHse1
# In short: as §1
# CaLsb1 = molecular target: CaLsb1
# In short: as §1
# CaLsb4 = molecular target: CaLsb4
# In short: as §1
# CaMyo5 = molecular target: CaMyo5
# In short: as §1
# CaNbp2 = molecular target: CaNbp2
# In short: as §1
# CaRvs167 = molecular target: CaRvs167
# In short: as §1
# CaRvs167-3 = molecular target: CaRvs167-3
# In short: as §1
# CaSho1 = molecular target: CaSho1
# In short: as §1
# CaSla1-D1-D2 = molecular target: CaSla1-D1-D2
# In short: as §1
# CaSla1-D3 = molecular target: CaSla1-D3
# In short: as §1
# ScAbp1 = molecular target: ScAbp1
# In short: as §1
# ScBbc1 = molecular target: ScBbc1
# In short: as §1
# ScBem1-D1 = molecular target: ScBem1-D1
# In short: as §1
# ScBzz1-D1 = molecular target: ScBzz1-D1
# In short: as §1
# ScBzz1-D2 = molecular target: ScBzz1-D2
# In short: as §1
# ScCyk3 = molecular target: ScCyk3
# In short: as §1
# ScFus1 = molecular target: ScFus1
# In short: as §1
# ScHof1 = molecular target: ScHof1
# In short: as §1
# ScHse1 = molecular target: ScHse1
# In short: as §1
# ScLsb1 = molecular target: ScLsb1
# In short: as §1
# ScLsb2 = molecular target: ScLsb2
# In short: as §1
# ScLsb3 = molecular target: ScLsb3
# In short: as §1
# ScLsb4 = molecular target: ScLsb4
# In short: as §1
# ScMyo3 = molecular target: ScMyo3
# In short: as §1
# ScMyo5 = molecular target: ScMyo5
# In short: as §1
# ScNbp2 = molecular target: ScNbp2
# In short: as §1
# ScPex13 = molecular target: ScPex13
# In short: as §1
# ScRvs167 = molecular target: ScRvs167
# In short: as §1
# ScSho1 = molecular target: ScSho1
# In short: as §1
# ScSla1-D1-D2 = molecular target: ScSla1-D1-D2
# In short: as §1
# ScSla1-D3 = molecular target: ScSla1-D3
# In short: as §1
# SpAbp1-D1 = molecular target: SpAbp1-D1
# In short: as §1
# SpBbc1 = molecular target: SpBbc1
# In short: as §1
# SpBzz1-D1 = molecular target: SpBzz1-D1
# In short: as §1
# SpBzz1-D2 = molecular target: SpBzz1-D2
# In short: as §1
# SpCyk3 = molecular target: SpCyk3
# In short: as §1
# SpHof1 = molecular target: SpHof1
# In short: as §1
# SpHof1-2 = molecular target: SpHof1-2
# In short: as §1
# SpHof1-3 = molecular target: SpHof1-3
# In short: as §1
# SpHse1 = molecular target: SpHse1
# In short: as §1
# SpLsb1 = molecular target: SpLsb1
# In short: as §1
# SpLsb4 = molecular target: SpLsb4
# In short: as §1
# SpMyo1 = molecular target: SpMyo1
# In short: as §1
# SpNbp2 = molecular target: SpNbp2
# In short: as §1
# SpPex13 = molecular target: SpPex13
# In short: as §1
# SpRvs167 = molecular target: SpRvs167
# In short: as §1
# SpSla1-D1-D2 = molecular target: SpSla1-D1-D2
# In short: as §1
# SpSla1-D3 = molecular target: SpSla1-D3
# In short: as §1
binder,measurement,setting,value
GKLKHIPRRPYEIER,SPOT peptide array binding signal intensity,AgAbp1,3.5
same,SPOT peptide array binding signal intensity,AgBbc1,102
same,SPOT peptide array binding signal intensity,AgBem1-D1,14
same,SPOT peptide array binding signal intensity,AgBzz1-D1,11
same,SPOT peptide array binding signal intensity,AgBzz1-D2,10.5
same,SPOT peptide array binding signal intensity,AgCyk3,1.5
same,SPOT peptide array binding signal intensity,AgFus1,10
same,SPOT peptide array binding signal intensity,AgHof1,5.5
same,SPOT peptide array binding signal intensity,AgHse1,≤ 0
same,SPOT peptide array binding signal intensity,AgLsb1,1
same,SPOT peptide array binding signal intensity,AgLsb4,12
same,SPOT peptide array binding signal intensity,AgMyo5,0.25
same,SPOT peptide array binding signal intensity,AgNbp2,≤ 0
same,SPOT peptide array binding signal intensity,AgRvs167,1.83
same,SPOT peptide array binding signal intensity,AgSho1,≤ 0
same,SPOT peptide array binding signal intensity,AgSla1-D1-D2,≤ 0
same,SPOT peptide array binding signal intensity,AgSla1-D3,0.75
same,SPOT peptide array binding signal intensity,CaAbp1-D1,129
same,SPOT peptide array binding signal intensity,CaAbp1-D2,1
same,SPOT peptide array binding signal intensity,CaBbc1,552
same,SPOT peptide array binding signal intensity,CaBem1-D1,5
same,SPOT peptide array binding signal intensity,CaBzz1-D1,116
same,SPOT peptide array binding signal intensity,CaBzz1-D2,67.5
same,SPOT peptide array binding signal intensity,CaCyk3,67.5
same,SPOT peptide array binding signal intensity,CaFus1,≤ 0
same,SPOT peptide array binding signal intensity,CaHof1,≤ 0
same,SPOT peptide array binding signal intensity,CaHse1,1.5
same,SPOT peptide array binding signal intensity,CaLsb1,≤ 0
same,SPOT peptide array binding signal intensity,CaLsb4,40
same,SPOT peptide array binding signal intensity,CaMyo5,≤ 0
same,SPOT peptide array binding signal intensity,CaNbp2,≤ 0
same,SPOT peptide array binding signal intensity,CaRvs167,2.83
same,SPOT peptide array binding signal intensity,CaRvs167-3,≤ 0
same,SPOT peptide array binding signal intensity,CaSho1,≤ 0
same,SPOT peptide array binding signal intensity,CaSla1-D1-D2,≤ 0
same,SPOT peptide array binding signal intensity,CaSla1-D3,≤ 0
same,SPOT peptide array binding signal intensity,ScAbp1,7
same,SPOT peptide array binding signal intensity,ScBbc1,55.2
same,SPOT peptide array binding signal intensity,ScBem1-D1,6
same,SPOT peptide array binding signal intensity,ScBzz1-D1,12
same,SPOT peptide array binding signal intensity,ScBzz1-D2,1
same,SPOT peptide array binding signal intensity,ScCyk3,17.5
same,SPOT peptide array binding signal intensity,ScFus1,≤ 0
same,SPOT peptide array binding signal intensity,ScHof1,≤ 0
same,SPOT peptide array binding signal intensity,ScHse1,150
same,SPOT peptide array binding signal intensity,ScLsb1,12.5
same,SPOT peptide array binding signal intensity,ScLsb2,≤ 0
same,SPOT peptide array binding signal intensity,ScLsb3,122
same,SPOT peptide array binding signal intensity,ScLsb4,5
same,SPOT peptide array binding signal intensity,ScMyo3,1.5
same,SPOT peptide array binding signal intensity,ScMyo5,0.5
same,SPOT peptide array binding signal intensity,ScNbp2,26.5
same,SPOT peptide array binding signal intensity,ScPex13,17.5
same,SPOT peptide array binding signal intensity,ScRvs167,16.7
same,SPOT peptide array binding signal intensity,ScSho1,71.5
same,SPOT peptide array binding signal intensity,ScSla1-D1-D2,12
same,SPOT peptide array binding signal intensity,ScSla1-D3,0.75
same,SPOT peptide array binding signal intensity,SpAbp1-D1,11
same,SPOT peptide array binding signal intensity,SpBbc1,1.75
same,SPOT peptide array binding signal intensity,SpBzz1-D1,240
same,SPOT peptide array binding signal intensity,SpBzz1-D2,≤ 0
same,SPOT peptide array binding signal intensity,SpCyk3,2.5
same,SPOT peptide array binding signal intensity,SpHof1,8
same,SPOT peptide array binding signal intensity,SpHof1-2,1
same,SPOT peptide array binding signal intensity,SpHof1-3,44.2
same,SPOT peptide array binding signal intensity,SpHse1,21
same,SPOT peptide array binding signal intensity,SpLsb1,12
same,SPOT peptide array binding signal intensity,SpLsb4,53.5
same,SPOT peptide array binding signal intensity,SpMyo1,0.75
same,SPOT peptide array binding signal intensity,SpNbp2,≤ 0
same,SPOT peptide array binding signal intensity,SpPex13,≤ 0
same,SPOT peptide array binding signal intensity,SpRvs167,3.17
same,SPOT peptide array binding signal intensity,SpSla1-D1-D2,≤ 0
same,SPOT peptide array binding signal intensity,SpSla1-D3,≤ 0
RAPPPVPKKPSSRIA,SPOT peptide array binding signal intensity,SpBzz1-D2,198
same,SPOT peptide array binding signal intensity,SpCyk3,5
same,SPOT peptide array binding signal intensity,SpHof1,186
same,SPOT peptide array binding signal intensity,SpHof1-2,20.2
same,SPOT peptide array binding signal intensity,SpHof1-3,372
same,SPOT peptide array binding signal intensity,SpHse1,126
same,SPOT peptide array binding signal intensity,SpLsb1,1720
same,SPOT peptide array binding signal intensity,SpLsb4,1110
same,SPOT peptide array binding signal intensity,SpMyo1,151
same,SPOT peptide array binding signal intensity,SpNbp2,48.5
same,SPOT peptide array binding signal intensity,SpPex13,≤ 0
same,SPOT peptide array binding signal intensity,SpRvs167,1860
same,SPOT peptide array binding signal intensity,SpSla1-D1-D2,576
same,SPOT peptide array binding signal intensity,SpSla1-D3,≤ 0

# — the supplement of paper PMC4466140
